Assay [1] concerns XIP peptide (Xip251-270) binding. Nature of the assay: small-molecule binders of XIP peptide, primary screen, biochemical, small-molecule microarray, fluorescence 635/667 nm, 0.1 µg/mL protein (AID 1182). The following applies: fluorescent protein binding, 635 nm, higher = more signal, called active from +8 up or from −8 down.
In the next assay the test system is XIP peptide (Xip251-270). Description: small-molecule binders of XIP peptide, primary screen, biochemical, small-molecule microarray, fluorescence 635/667 nm, 0.5 µg/mL protein (AID 1183). The following applies: small-molecule microarray binding, fluorescence 635 nm; higher = more signal.
A short description of assay [2]: Plasmodium falciparum growth inhibition, primary screen, strain 3D7, DAPI fluorescence, 100 nL (AID 1184).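 Note: parasites grown inside human red blood cells in medium with human serum.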 The following applies: P. falciparum 3D7 growth, 3 d, higher = more signal.
Assay [3] concerns the target Homeobox protein Hox-A13 (Mus musculus) (UniProt Q62424). Description: inhibitors of HoxA13-DNA binding, primary screen, biochemical, fluorescence polarization, labeled oligonucleotide (AID 1185). The following applies: 15 min, higher = more signal, called active from +8 up or from −8 down. In general terms: Polarisation of emitted light reports the rotation of a fluorescent probe.

Assay [4] is described as follows: inhibitors of hydroxyurea-induced Chk1 phosphorylation, primary screen, imaging, HeLa, phospho-Chk1 antibody, percent positive cells (AID 1186). The settings on record: hydroxyurea-induced phospho-Chk1 immunofluorescence imaging, higher = more signal.
Assay [5] is described as follows: inhibitors of hydroxyurea-induced Chk1 phosphorylation, primary screen, imaging, HeLa, phospho-Chk1 nuclear intensity (AID 1187). The following applies: hydroxyurea-induced phospho-Chk1 immunofluorescence imaging, higher = more signal.

Activity calls are given as the source filed them. Unless noted, the rule behind the calls is not given here.

Sequence of Homeobox protein Hox-A13 (Mus musculus) (Q62424 whole entry, looked up): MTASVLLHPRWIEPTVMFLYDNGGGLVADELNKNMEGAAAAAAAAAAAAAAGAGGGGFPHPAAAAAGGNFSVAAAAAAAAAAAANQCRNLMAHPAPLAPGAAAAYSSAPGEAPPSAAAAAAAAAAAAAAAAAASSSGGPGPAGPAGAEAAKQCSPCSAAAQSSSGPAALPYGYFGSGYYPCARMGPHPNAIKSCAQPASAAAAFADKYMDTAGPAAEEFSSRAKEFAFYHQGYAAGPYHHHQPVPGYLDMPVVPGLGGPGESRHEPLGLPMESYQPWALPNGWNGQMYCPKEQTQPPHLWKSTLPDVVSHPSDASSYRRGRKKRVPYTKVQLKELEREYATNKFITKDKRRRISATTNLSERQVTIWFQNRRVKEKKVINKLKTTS

As for `Cn1cccc1C(O)C1C=CC2C(=O)NC(=O)C2N1Nc1ccccn1` (configuration not stated), the figures for the composite z-score (in assay [1]; in the assay on XIP peptide (Xip251-270)) were -0.262 (inactive) and 0.916, respectively. For the same compound, the z-score in assay [2] is -0.119; in assay [3], -5.35 (inactive); in assay [4], 0.242 (inactive); in assay [5] it was -0.431 (inactive).
Regarding `C=CCOC(=O)[C@H]1[C@@H]2C(=O)O[C@@H](c3ccccc3)[C@@H](c3ccccc3)N2[C@@H](c2ccc(OCCOC(=O)[C@H]3C[C@H]4C(=O)N[C@@H](Cc5ccccc5)C(=O)N4[C@H]3c3ccc(O)cc3)cc2)[C@]12C(=O)Nc1ccccc12`, the composite z-score was 2.32 (inactive) in assay [1] and 0.823 in the assay with XIP peptide (Xip251-270). The z-score is -1.62 in assay [2], 1.08 (inactive) in assay [3], 0.464 (inactive) in assay [4] and 0.685 (inactive) in assay [5].
With `COCCOC(=O)N1C(=O)[C@@]2(c3cc(C#CCNC(N)=O)ccc31)[C@H](c1ccc(O)cc1)N1[C@H](c3ccccc3)[C@H](c3ccccc3)OC(=O)[C@H]1[C@@H]2C(=O)N1CCCCCCC1`, the values for the composite z-score (in assay [1]; with XIP peptide (Xip251-270)) were 0.348 (inactive) and 0.561, respectively. In addition, the z-score was -0.0743 in assay [2], -0.578 (inactive) in assay [3], 0.149 (inactive) in assay [4] and 0.452 (inactive) in assay [5].
For the compound `CS(=O)(=O)CCOC(=O)C1=CC(CCCO)=CC(c2cccs2)N(Cc2cccc(OC(F)(F)F)c2)C=C1C(=O)OCCS(C)(=O)=O` (configuration not stated), the composite z-score in assay [1] was 1.17 (inactive); in the assay on XIP peptide (Xip251-270) it was -0.0502. The z-score is -2.99 in assay [2], -4.22 (inactive) in assay [3], 0.724 (inactive) in assay [4] and 0.918 (inactive) in assay [5].
For `CC(C)NC(=O)[C@@H]1c2ccccc2C(=O)N(CC23CC4CC(CC(C4)C2)C3)[C@H]1c1ccc(CO)cc1`, the composite z-score was 0.166 (inactive) in assay [1] and 0.661 with XIP peptide (Xip251-270). Moreover, the z-score in assay [2] was -1.84; in assay [3] it was -4.68 (inactive); in assay [4], -0.111 (inactive); in assay [5], -0.0146 (inactive).
Regarding `C=C(CCCC)C(=O)CC[C@@H](OC(C)=O)c1cccc(OCCO)c1`, the composite z-score in assay [1] was -0.0399 (inactive); with XIP peptide (Xip251-270) it was 0.0194. The z-score in assay [2] was -1.47; in assay [3] it was -3.72 (inactive); in assay [4] it was 0.163 (inactive); in assay [5], 0.0394 (inactive).
Regarding `CCOC(=O)C1=CCC(c2cc3ccccc3[nH]2)NC1` (configuration not stated), the composite z-score is -0.0143 (inactive) in assay [1] and -0.753 in the assay on XIP peptide (Xip251-270). In addition, the z-score is -0.501 in assay [2], -1.51 (inactive) in assay [3], 0.437 (inactive) in assay [4] and -0.151 (inactive) in assay [5].
Turning to `O=C1O[C@@H](c2ccccc2)[C@@H](c2ccccc2)N2[C@@H](c3ccc(O)cc3)[C@]3(C(=O)Nc4ccccc43)[C@@H](C(=O)O)[C@H]12`, the results for the composite z-score (in assay [1]; in the assay on XIP peptide (Xip251-270)) were 1.27 (inactive) and 0.632, respectively. Further, the z-score in assay [2] is -1.73; in assay [3] it was -4.72 (inactive); in assay [4], 0.482 (inactive); in assay [5] it was 0.166 (inactive).
In the case of `CCCCCCc1nc(CCCc2cc3c(c(CCCCCC)n2)[Si](C(C)C)(C(C)C)O[C@H]3c2ccccc2)cc2c1[Si](C(C)C)(C(C)C)O[C@H]2c1ccccc1`, the values for the composite z-score (in assay [1]; in the assay on XIP peptide (Xip251-270)) were 0.285 (inactive) and -0.307, respectively. The z-score in assay [2] was -0.607; in assay [3] it was -2.79 (inactive); in assay [4] it was -0.0972 (inactive); in assay [5], -0.202 (inactive).
Regarding `CCCC[C@H]1OB(O)C[C@H]2C1=C(C)C[C@H]1C(=O)N(C)C(=O)[C@H]12`, the values for the composite z-score (in assay [1]; in the assay with XIP peptide (Xip251-270)) were 0.756 (inactive) and 0.608, respectively. The z-score in assay [2] was 2.46; in assay [3], -9.92 (active); in assay [4], 0.327 (inactive); in assay [5], 0.547 (inactive).
In the case of `COCCCNC(=O)[C@]1(CCC(=O)OC(C)(C)C)N=C(c2ccc(OCCCO)cc2)O[C@@H]1c1ccccc1N=[N+]=[N-]`, the values for the composite z-score (in assay [1]; in the assay with XIP peptide (Xip251-270)) were 0.448 (inactive) and 0.764, respectively. For the same compound, the z-score is -1.75 in assay [2], -4.03 (inactive) in assay [3], -0.437 (inactive) in assay [4] and -0.234 (inactive) in assay [5].
Regarding `C=C(/C(=C/C[C@@H](OC(=O)c1ccncc1)c1ccc(OCCO)cc1)c1cnc2ccccc2c1)C(C)C`, the composite z-score is -0.214 (inactive) in assay [1] and 0.565 in the assay on XIP peptide (Xip251-270). The z-score was -2.84 in assay [2], -5.46 (inactive) in assay [3], -0.452 (inactive) in assay [4] and -0.051 (inactive) in assay [5].
Consider `COC(=O)[C@H]1COC(c2ccc(OCCCO)cc2)=N1`, for which the results for the composite z-score (in assay [1]; with XIP peptide (Xip251-270)) were 0.239 (inactive) and 0.871, respectively. Moreover, the z-score is -0.264 in assay [2], -3.56 (inactive) in assay [3], 0.101 (inactive) in assay [4] and -0.388 (inactive) in assay [5].
Turning to `COC(=O)[C@@]1(Cc2ccc(F)cc2)[C@H]2c3cc(C(=O)N(C)C)n(Cc4ccc(OC)c(OC)c4)c3C[C@H]2CN1C(=O)c1ccccc1`, the composite z-score in assay [1] is 0.316 (inactive); in the assay with XIP peptide (Xip251-270), 0.835. Moreover, the z-score was -1.03 in assay [2], -3.65 (inactive) in assay [3], 0.427 (inactive) in assay [4] and 0.753 (inactive) in assay [5].
For `COCCOC(=O)N1C(=O)[C@@]2(c3cc(C#Cc4ccc(OC)cc4)ccc31)[C@H](c1ccc(O)cc1)N1[C@H](c3ccccc3)[C@H](c3ccccc3)OC(=O)[C@H]1[C@@H]2C(N)=O`, the composite z-score in assay [1] is -0.0296 (inactive); with XIP peptide (Xip251-270) it was 0.754. The z-score in assay [2] was -0.687; in assay [3], -1.15 (inactive); in assay [4], -0.425 (inactive); in assay [5], -0.461 (inactive).
Regarding `CC(C)OC(=O)C=C1C[C@@H](c2ccc(C#N)cc2)O[C@@H](c2ccc(C#N)cc2)O1`, the figures for the composite z-score (in assay [1]; in the assay with XIP peptide (Xip251-270)) were 1.1 (inactive) and 0.865, respectively. Also, the z-score in assay [2] is -0.868; in assay [3] it was -5.34 (inactive); in assay [4] it was 0.296 (inactive); in assay [5] it was 0.219 (inactive).
Regarding `CCCC[C@@H]1C[C@H]1[C@@H](NS(=O)(=O)c1cccc2cccnc12)c1ccc(-c2ccccc2)cc1`, the composite z-score in assay [1] is -0.111 (inactive); in the assay with XIP peptide (Xip251-270), -0.239. Further, the z-score in assay [2] is -0.299; in assay [3], -0.507 (inactive); in assay [4], -0.121 (inactive); in assay [5], 0.189 (inactive).
